This is part of a sample that, as a whole, favours compounds with a hit. Of some 83,000 tested, about 20% had one in any assay.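 Compound tested at a single concentration for 48 hours in 96-well plates; a percent growth value below 10 was scored as active.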 Calls of active or inactive are those of the source.
Columns and labels:
Test in all cases: NCI-60 one-dose screen, 48 h (100 = growth as untreated, 0 = no growth, -100 = all killed)
Conditions in all cases: 10 µM
[1] = test system: HCT-15 colon
[2] = test system: HT29 colon
[3] = test system: SNB-75 CNS
[4] = test system: SNB-19 CNS
[5] = test system: U251 CNS
[6] = test system: PC-3 prostate
[7] = test system: SK-MEL-5 melanoma
[8] = test system: UACC-62 melanoma
[9] = test system: LOX IMVI melanoma
[10] = test system: SK-MEL-28 melanoma
[11] = test system: SK-MEL-2 melanoma
[12] = test system: EKVX NSCLC
[13] = test system: SN12C renal
[14] = test system: TK-10 renal
[15] = test system: ACHN renal
[16] = test system: CAKI-1 renal
[17] = test system: A498 renal
[18] = test system: MOLT-4 leukemia
[19] = test system: CCRF-CEM leukemia
[20] = test system: UO-31 renal

Measured: growth

C[C@@H](C[C@H](CCO)c1ccccc1)c1ccc2ccccc2c1
active: [1] -75% | [2] -72.8% | [3] -8.12% | [4] -78.3% | [5] -95% | [6] -89.2% | [7] -87.9% | [8] -76.2% | [9] -94.5% | [10] -79.3% | [11] -0.232% | [12] -44% | [13] -80.8% | [14] -6.8% | [15] -91.3% | [17] -0.126% | [18] -54.2%
inactive: [16] 10.5%

O=C(CCl)Nc1ccc(Cc2ccc(NC(=O)CCl)cc2)cc1
active: [1] -39.7% | [2] -39.1% | [5] -85.7% | [6] 2.98% | [7] -88.5% | [8] -9.18% | [9] -84.6% | [10] 5.21% | [11] -20.6% | [12] -3.32% | [15] -20.1% | [19] 0.0611% | [18] -4.84%
inactive: [3] 61.1% | [4] 26.3% | [13] 31.6% | [14] 83.6% | [17] 111%

COc1ccc2c(c1)C(CC(=O)NN)CCC2 (stereo not drawn)
inactive: [1] 104% | [2] 112% | [3] 89.9% | [4] 109% | [5] 102% | [6] 100% | [7] 104% | [8] 104% | [9] 93.7% | [10] 113% | [11] 108% | [12] 109% | [13] 104% | [14] 98.7% | [15] 99.6% | [17] 93.2% | [19] 100% | [18] 86.8%

O=[N+]([O-])c1ccc(NCSc2ccc(Cl)cc2)cc1
inactive: [1] 96.9% | [2] 107% | [3] 98.6% | [4] 103% | [5] 82% | [6] 80.9% | [7] 100% | [8] 77.8% | [9] 81.9% | [10] 104% | [11] 98.5% | [12] 97.3% | [13] 86% | [14] 105% | [15] 92.8% | [16] 96.2% | [19] 50.4% | [18] 61.7%

COc1cccc(C2C(C#N)=C(N)Oc3cc(N)ccc32)c1 (stereo not drawn)
inactive: [1] 40.3% | [4] 44.6% | [6] 25.4% | [7] 21.5% | [8] 41.7% | [9] 43.6% | [10] 46.9% | [11] 24.5% | [12] 55.7% | [13] 36.3% | [20] 49.7% | [15] 55.4% | [19] 11.4% | [18] 28.9%
active: [2] 2.39% | [3] 3.44% | [5] 4.8% | [17] 1.48%

CN(C)CCOc1ccccc1NC1=C(Cl)C(=O)C(Nc2ccccc2OCCN(C)C)=C(Cl)C1=O
active: [9] -65.7% | [13] -69.9% | [15] -84.1% | [19] 4.28% | [18] -32.4%
inactive: [1] 79.7% | [2] 15% | [3] 107% | [4] 93.9% | [5] 68.6% | [6] 84.3% | [7] 93.6% | [8] 95.6% | [10] 109% | [11] 82.9% | [12] 16% | [14] 85.4% | [17] 107%

Cc1ccc(C(SCC(N)C(=O)O)(c2ccc(C)cc2)c2ccc(C)cc2)cc1 (stereo not drawn)
inactive: [1] 30.1% | [2] 14.1% | [4] 30.4% | [5] 25.4% | [6] 11.2% | [7] 16.5% | [8] 30.7% | [9] 40.6% | [10] 56.6% | [13] 42.3% | [20] 25.3% | [15] 60.3% | [17] 46.3%
active: [3] -6.9% | [11] -52.1% | [12] -8.36% | [19] 6.77% | [18] 7.71%

COc1cc2c(Nc3ccc(-c4ccc(N)cc4)cc3)ncnc2c(OC)c1OC
inactive: [1] 28.8% | [2] 46.2% | [3] 82.8% | [4] 51.1% | [5] 42.6% | [6] 47.3% | [9] 31.1% | [10] 75.6% | [11] 18.5% | [12] 59.2% | [13] 62.2% | [20] 22.7% | [15] 32.1% | [17] 43.4% | [19] 23.3% | [18] 19.8%
active: [7] -25.1% | [8] 7.02% | [16] 3.89%

CC(C)N(CCOc1ccc(-c2nc3sccn3c2-c2ccnc(S(C)(=O)=O)n2)cc1)C(C)C
inactive: [1] 92.8% | [2] 60.3% | [3] 83.5% | [4] 107% | [5] 91.4% | [6] 62.5% | [7] 39.2% | [8] 83.9% | [9] 72.7% | [10] 104% | [11] 106% | [12] 87.6% | [13] 87.8% | [20] 70% | [15] 101% | [17] 60.3% | [19] 76.4% | [18] 52.4%

From PubChem BioAssay (NCI)
